We go through 17 compounds from ChEMBL document CHEMBL1961873, “Compounds: GSK PKIS; Assays: Nanosyn kinase panel” (2012).

Experiment [1] addresses Serine/threonine-protein kinase PAK 6 (Homo sapiens) (UniProt Q9NQU5). The settings on record: at 1 µM.
Experiment [2] has as its system Tyrosine-protein kinase ABL1 (Homo sapiens), P00519 [E255K]. Particulars: at 0.1 µM.
For experiment [3] the test system is unchanged. Particulars: at 1 µM.
Experiment [4] relates to Tyrosine-protein kinase ABL1 (Homo sapiens), P00519 [H396P]. Particulars: at 0.1 µM.
The test system is the same in experiment [5]. Particulars: at 1 µM.
In experiment [6] the test system is Tyrosine-protein kinase ABL1 (Homo sapiens), P00519 [M351T]. Particulars: at 0.1 µM.
For experiment [7] the test system is unchanged. Particulars: at 1 µM.
The test system of experiment [8] is Tyrosine-protein kinase ABL1 (Homo sapiens), P00519 [Q252H]. Particulars: at 0.1 µM.
The test system is the same in experiment [9]. The settings on record: at 1 µM.
The subject of experiment [10] is Tyrosine-protein kinase ABL1 (Homo sapiens), P00519 [T315I]. Particulars: at 0.1 µM.

Sequence of Serine/threonine-protein kinase PAK 6 (Homo sapiens) (Q9NQU5 whole entry, looked up): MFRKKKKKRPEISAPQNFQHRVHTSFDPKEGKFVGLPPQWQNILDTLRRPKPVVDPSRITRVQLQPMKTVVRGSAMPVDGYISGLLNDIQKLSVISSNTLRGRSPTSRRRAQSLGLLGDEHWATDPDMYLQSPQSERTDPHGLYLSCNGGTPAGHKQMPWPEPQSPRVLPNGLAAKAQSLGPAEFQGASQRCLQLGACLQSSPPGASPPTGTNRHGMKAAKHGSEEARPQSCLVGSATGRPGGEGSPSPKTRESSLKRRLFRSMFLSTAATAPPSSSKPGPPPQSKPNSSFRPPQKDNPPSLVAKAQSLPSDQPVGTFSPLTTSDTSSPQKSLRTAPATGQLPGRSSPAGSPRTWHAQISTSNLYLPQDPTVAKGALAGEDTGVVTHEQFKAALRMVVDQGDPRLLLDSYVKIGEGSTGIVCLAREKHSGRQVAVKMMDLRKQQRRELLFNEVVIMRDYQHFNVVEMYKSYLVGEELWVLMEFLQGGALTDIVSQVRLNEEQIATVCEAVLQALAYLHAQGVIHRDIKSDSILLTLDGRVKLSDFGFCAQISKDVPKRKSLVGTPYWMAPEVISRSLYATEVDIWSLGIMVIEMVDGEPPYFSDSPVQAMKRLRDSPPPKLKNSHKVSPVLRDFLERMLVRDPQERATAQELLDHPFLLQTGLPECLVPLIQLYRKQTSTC

As for `NC(=O)c1cc(-c2ccncc2)cc(-c2ccccc2)c1N`, the inhibition was -5.82% in [1]; 4.33% in [2]; 30.6% in experiment [3]; 9.63% in experiment [4]; 39.4% in experiment [5]; 5.03% in experiment [6]. Also, the inhibition in experiment [7] came out at 36.6%; in experiment [8], 9.54%; in experiment [9], 38.8%; in experiment [10] it was 4.26%.

For the compound `Fc1ccc(-c2nc3n(c2-c2ccncc2)CCS3)cc1`, the inhibition in [1] was -7.43%; in experiment [2], 1.52%; in [3] it was 4.79%; in experiment [4], 2.85%; in [5] it was 3.2%; in [6], 1.2%. In addition, the inhibition was determined as 4.76% in experiment [7], 2.91% in [8], 5.38% in experiment [9] and 1.83% in experiment [10].

Regarding `N#Cc1ccc(Oc2nccc(-c3c(-c4ccc(F)cc4)ncn3C3CCNCC3)n2)cc1`, the inhibition is -7.23% in experiment [1]; 2.37% in experiment [2]; 3.79% in experiment [3]; 3.91% in [4]; 5.59% in experiment [5]; 2.13% in [6]. Further, the inhibition in experiment [7] was 4.25%; in experiment [8] it was 4%; in experiment [9] it was 6.46%; in experiment [10], 3.62%.

Regarding `COc1cc(Nc2ncc3c(C)nc(-c4cccc(Oc5ccccc5)c4)n3n2)cc(OC)c1OC`, the inhibition in experiment [1] was -0.38%; in [2], 2.03%; in experiment [3] it was 1.82%; in experiment [4], 2.82%; in experiment [5], 1.6%; in experiment [6], 2.89%. Also, the inhibition in [7] came to 1.5%; in experiment [8], 3.94%; in [9], 0.97%; in [10], 0.51%.

In the case of `FC(F)(F)c1cccc(Nc2nccc(-c3cnn4nc(-c5ccccc5)ccc34)n2)c1`, the inhibition in [1] is -5.84%; in [2] it was 0.92%; in experiment [3], 2.38%; in experiment [4], -0.38%; in [5], 4.75%; in [6], -1.63%. The inhibition in experiment [7] was 2.9%; in [8] it was 1.86%; in [9], 5.75%; in experiment [10], -0.65%.

On to `CCC(=O)Nc1ccc(C)c(-c2ccc(C(=O)NCC3CC3)cc2)c1`, for which the inhibition in experiment [1] is -9.47%; in experiment [2] it was 2.13%; in [3] it was 2.73%; in [4], 3.96%; in experiment [5] it was 4.29%; in experiment [6], 2.37%. The inhibition in experiment [7] is 1.29%; in experiment [8], 3.29%; in experiment [9], 4.63%; in experiment [10], 2.76%.

With `CN1CCN(CCCNc2nc3ccc(Oc4ccc(NC(=O)Nc5cc(C(F)(F)F)ccc5F)cc4)cc3[nH]2)CC1`, the inhibition in [1] is -3.76%; in [2] it was 0.07%; in experiment [3], 4.6%; in experiment [4] it was 0.89%; in experiment [5], 15%; in experiment [6], 14.3%. Moreover, the inhibition was 45.5% in experiment [7], 12.8% in experiment [8], 48.1% in [9] and 16.6% in [10].

As to `CCc1nccc2c1nc(-c1nonc1N)n2CC`, the inhibition is -8.78% in experiment [1]; -0.36% in experiment [2]; 0.91% in experiment [3]; 1.08% in [4]; 1.44% in [5]; -0.68% in experiment [6]. Moreover, the inhibition in [7] is 3.2%; in experiment [8], 0.51%; in experiment [9], 3.64%; in experiment [10], -0.7%.

`Cc1ccc(NC(=O)c2ccoc2)cc1-c1ccc(C(=O)NCC2CC2)cc1`: the inhibition in experiment [1] was -2.77%; in experiment [2], 1.13%; in [3], -0.37%; in experiment [4], 3.08%; in experiment [5], 2.07%; in [6], 0.71%. The inhibition in experiment [7] was found to be 1.82%; in experiment [8], 2.29%; in experiment [9], 0.64%; in [10], 2.05%.

As for `Fc1ccc(-c2ncn(C3CCNCC3)c2-c2ccnc(Oc3ccc4c(c3)OCO4)n2)cc1`, the inhibition in experiment [1] was -5.42%; in experiment [2], 2.98%; in experiment [3], 4.48%; in experiment [4], 5.49%; in [5], 7.54%; in experiment [6], 1.29%. The inhibition in experiment [7] amounted to 3.88%; in experiment [8] it was 4.09%; in [9] it was 6.75%; in experiment [10] it was 3.51%.

Take `O=C(Nc1n[nH]c2nc(-c3ccco3)ccc12)C1CC1`: the inhibition was determined as 3.45% in experiment [1]; 2.26% in [2]; 5.68% in [3]; 3.89% in experiment [4]; 10.4% in [5]; 4.48% in experiment [6]. The inhibition came to 15% in experiment [7], 4.58% in experiment [8], 9.24% in experiment [9] and 2.66% in [10].

Take `C[C@@H](Oc1cc(-n2cnc3ccc(OC4CCN(C)CC4)cc32)sc1C(N)=O)c1ccccc1Cl`: the inhibition in experiment [1] is -9.57%; in [2], 1.25%; in [3], 8.32%; in experiment [4] it was 4.49%; in [5], 10.5%; in experiment [6] it was 0.86%. The inhibition stood at 5.39% in [7], 3.24% in [8], 11% in [9] and 2.01% in [10].

As for `COC(=O)Nc1nc2ccc(Sc3ccc(NC(=O)Nc4cc(C(F)(F)F)ccc4F)cc3)cc2[nH]1`, the inhibition in experiment [1] was 1.21%; in [2], -1.69%; in experiment [3], 14.8%; in [4], 2.95%; in experiment [5], 49.9%; in experiment [6], 33.2%. The inhibition stood at 70.2% in [7], 26.9% in experiment [8], 70.7% in experiment [9] and 27.7% in experiment [10].

On to `C/C(Nc1ccc(S(N)(=O)=O)cc1)=C1/C(=O)Nc2ccccc21`, for which the inhibition in [1] is 0.59%; in experiment [2], -1.03%; in experiment [3], 3.45%; in [4], 0.93%; in experiment [5], 7.24%; in [6], 3.92%. Further, the inhibition in experiment [7] stood at 14.7%; in experiment [8], 2.51%; in [9], 13.6%; in experiment [10], 1.39%.

As to `c1ccc(Oc2ccc(Nc3ncc(-c4ccccc4)o3)cc2)cc1`, the inhibition in [1] was -7.12%; in experiment [2] it was 1.57%; in [3], 0.84%; in experiment [4], 2.43%; in experiment [5], 0.51%; in [6], 1.56%. Also, the inhibition is 1.33% in [7], 1.3% in experiment [8], 0.81% in [9] and 1.59% in experiment [10].

Turning to `CCc1cccc(CC)c1/C=C/c1cncc(C(=O)NC)c1`, the inhibition in [1] worked out at 11.5%; in experiment [2] it was 3.61%; in experiment [3], 17.5%; in [4] it was 7.45%; in [5], 37.4%; in experiment [6], 7.15%. Besides, the inhibition in experiment [7] came to 32.1%; in experiment [8], 3.16%; in [9], 12.1%; in experiment [10], 2.72%.

Take `O=C(Nc1ccc(Oc2ccc3[nH]c(NC(=O)c4ccccc4)nc3c2)cc1)Nc1cc(C(F)(F)F)ccc1F`: the inhibition in experiment [1] worked out at 3.44%; in [2] it was 3.28%; in experiment [3] it was 27%; in [4], 17%; in [5] it was 71%; in [6] it was 44.6%. In addition, the inhibition in experiment [7] was 79.8%; in experiment [8] it was 38.4%; in [9] it was 74.6%; in experiment [10], 36.6%.
